Pf growth 96h = P. falciparum growth inhibition at 96 hours; Potency, µM (titrated, usually from 28.7 µM), actives largely listed as inhibitors; actives 6.9% (n = 320,000); P. falciparum luciferase reporter growth, 96 h
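96 h incubation, 37 C, 5% CO2, of luciferase-reporter P. falciparum-infected RBCs (2% hematocrit, 0.05% parasitemia final) with test compounds; endpoint luminescence.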
NS1 function inh = blocks influenza NS1 protein function | Potency, µM (titrated, usually from 46.1 µM) | actives 0.4% (n = 270,000); calls by dose curve; also: actives are rising curves; nearly all actives have a fitted effect of over 50% in size
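Read-out: OD600 growth recovery of NS1-expressing budding yeast. Cells grown overnight at 30C in -URA glucose medium, washed, resuspended and diluted 1:100 in 2% galactose assay medium, pH 6.0. Same strain lacking NS1 served as positive control.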
CHX counter = affects cycloheximide protein synthesis inhibition readout, counter-screen | AID 2314 | actives 12% (n = 300,000) | cell reporter, cycloheximide protein synthesis inhibition counterscreen | max response, %; in the data active = max response mostly above about 13%, no sharp cut-off; inactive = mostly below about 14%; also: read at 38.3 µM for the half of the compounds with a filed dose
Giardia FBPA inh = Giardia lamblia aldolase inhibition | purified Giardia FBPA | Potency, µM (top dose mostly 59.6 µM), actives largely listed as inhibitors | actives 0.71% (n = 290,000) | A8B2U2; also: nearly all actives have a fitted effect of over 55% in size
Target sequence (A8B2U2 whole entry, looked up): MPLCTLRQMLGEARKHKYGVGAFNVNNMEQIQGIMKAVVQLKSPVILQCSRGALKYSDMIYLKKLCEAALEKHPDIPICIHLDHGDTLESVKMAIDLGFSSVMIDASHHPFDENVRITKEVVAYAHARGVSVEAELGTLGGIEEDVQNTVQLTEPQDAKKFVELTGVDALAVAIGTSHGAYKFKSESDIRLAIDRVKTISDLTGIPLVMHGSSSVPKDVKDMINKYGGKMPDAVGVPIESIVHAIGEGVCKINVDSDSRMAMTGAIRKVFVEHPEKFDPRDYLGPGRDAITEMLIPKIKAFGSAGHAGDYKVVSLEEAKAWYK
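Giardia FBPA (40 nM reagent) was preincubated 10 min at RT with compound (up to 57.5 uM final), then substrate plus GAPDH/TPI/NAD/arsenate coupling system with diaphorase/resazurin was added; resorufin fluorescence (525/598 nm) was read after 20 min.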
Pf growth 48h = P. falciparum growth inhibition at 48 hours (one generation); P. falciparum luciferase growth in erythrocytes, 48 h; Potency, µM (series often up to 28.7 µM), actives largely listed as inhibitors; actives 5.9% (n = 310,000); AID 504832
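Cell-based growth assay: transgenic P. falciparum expressing firefly luciferase, cultured in red cells within RPMI 1640 containing 0.5% w/v Albumax, 24 mM bicarbonate and gentamycin. A drop in luciferase activity indicates inhibition.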
Shiga toxin inh = inhibitors of Shiga toxin in Vero cells; Vero cells, Shiga toxin protein synthesis inhibition reporter; AID 2315; actives 9.2% (n = 290,000); inhibition, % at 38.7 µM; in the data active = inhibition mostly above about 28%, no sharp cut-off; inactive = mostly below about 43%
Hits are given with their value; – = inactive; ? = inconclusive; · = no result given; [ ] = remark or other dose. Most compounds without a hit are left out; they make up all but 21% or so of the library. Unless noted, calls follow the shape of the dose curve; as a rule, active = well fitted curve in the direction sought with a large enough effect; inconclusive = small, poorly fitted or top-dose-only effect, or another doubt; inactive = no such curve, though single readings can be large; an effect the other way counts as inactive or inconclusive.

SMILES	Pf growth 96h	NS1 function inh	CHX counter	Giardia FBPA inh	Pf growth 48h	Shiga toxin inh
CC1(C)N=C(N)N=C(N)N1c1cccc(OCc2cccc(N)c2)c1	·	–	·	·	·	·
COc1ccc(C(=O)N2CCC[C@@]3(CCN(C(=O)Nc4ccccc4)C3)C2)cc1	·	·	·	–	·	·
Cc1nnc(SCC(=O)Nc2cc(S(=O)(=O)N3CCCC3)ccc2Cl)s1	–	–	–	–	–	–
Cc1ccc(CN2CC(C(=O)NCC(=O)Nc3c(C)cccc3C)CC2=O)cc1 (stereo not given)	–	·	·	·	–	·
Nc1nnc(CCCCCc2nnc(N)s2)s1	–	·	–	–	?	–
CN(Cc1ccccc1)S(=O)(=O)c1ccc2[nH]cc(C(=O)NCC3CCCO3)c(=O)c2c1 (stereo not given)	0.928µM	–	–	–	–	–
Nc1nc(COc2ccccc2C=O)nc(Nc2ccccc2)n1	–	–	–	–	–	–
COc1cc(/C=C2\S/C(=N/S(=O)(=O)Cc3ccccc3)NC2=O)c([N+](=O)[O-])cc1OC	8.28µM	–	–	–	?	–
Cc1nc(SCC(=O)Nc2cc(S(=O)(=O)N3CCOCC3)ccc2Cl)nc(C)c1C	15µM	·	·	·	?	·
O=C(CCSc1ccccc1)NNC(=O)c1ccccc1F	–	·	·	·	–	·
O=C(COC(=O)CNC(=O)c1ccc(Cl)c([N+](=O)[O-])c1)NC(=O)c1ccccc1	–	–	–	·	–	–
CN(C)c1ccc(/C=N/NC(=O)CNC(=O)c2ccncc2)cc1	–	–	–	–	–	–
O=C(O)CNC(=O)C(c1ccccc1)c1ccccc1	–	–	–	–	13.1µM	–
CC(=O)c1c(C)[nH]c(C(=O)COC(=O)C2CC2)c1C	–	·	–	–	–	–
O=C(Cn1nc(Br)nc1Br)c1ccccc1	?	–	–	–	?	–
CC(CC(=O)Nc1nnc(C(C)(C)C)s1)c1ccccc1 (stereo not given)	–	–	–	–	–	–
CC1(C)CC(=O)C2=C(C1)NC(Nc1nc3ccccc3o1)=NC21CCCCC1	9.3µM	–	–	–	?	–
COc1ccc(-c2cc(C(=O)NNC(=O)c3csc(N4CCOCC4)n3)c3ccccc3n2)cc1OC	13µM	·	·	·	?	·
CCOC(=O)CN1C(=O)NC2(CCCc3ccccc32)C1=O (stereo not given)	–	–	–	–	–	–
CC(C)N(CCCNC(=O)c1ccc(N2CCCC2=O)cc1)Cc1ccccc1	1.3µM	·	–	–	–	–
C(=N\Nc1nc2ccccc2s1)/c1cccs1	–	–	50	–	–	103
CC(C)(C)n1c(O)c2ccc(C(=O)N=NC(=O)c3ccccc3)cc2c1O	–	–	26.8	–	–	–
Cc1cccc(NS(=O)(=O)c2cc(C(=O)N3CCN(C)CC3)ccc2C)c1	9.3µM	–	–	–	·	–
Cc1ccc(-n2c(SCC(=O)Nc3cc(S(=O)(=O)N4CCOCC4)ccc3Cl)nc3ccccc3c2=O)cc1	2.9µM	?	–	–	10µM	–
Cn1nnc(NC(=S)NC(=O)c2cccc3ccccc23)n1	13µM	–	–	·	?	–
SMILES	Pf growth 96h	NS1 function inh	CHX counter	Giardia FBPA inh	Pf growth 48h	Shiga toxin inh
CC(C)CO[C@H](c1ccc2c(c1)OCO2)[C@H](C)Br	·	–	·	·	·	·
N#Cc1cc(C(=O)c2cc(Br)ccc2O)cn(Cc2ccccc2)c1=O	?	·	–	–	?	–
CC1CCN(Cc2nnc(-c3cccc(Br)c3)o2)CC1	–	–	34	–	–	32
CCOc1ccc(S(=O)(=O)N(CC)CC(=O)NCc2ccncc2)cc1C	–	–	–	–	–	–
CSc1nc(SCC(=O)NCc2ccco2)c2c3c(sc2n1)COC(C)(C)C3	–	–	–	–	?	–
CC1(C)C[C@@H]2C[C@@](C)(CN2C(=O)c2cc(COc3cccc(C(F)(F)F)c3)on2)C1	–	–	–	·	–	42
CN(Cc1ccccc1F)C(=O)c1ccc2c(=O)n3c(nc2c1)CCC3	–	·	·	·	?	·
O=C(Nc1ccc(Oc2cccnc2)cc1)c1ccc([N+](=O)[O-])cc1	–	·	–	–	?	–
